Experiment [1] in a line: APR_HepG2_CellLoss_72hr: Apredica 72-hour HepG2 Assay for Cell Loss (AID 2282915). To be noted: high-content imaging. The method, boiled down: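 HepG2 cells were exposed for 72 hr to compounds at 0.39–200 uM (ten concentrations, duplicate) in 0.5% v/v final DMSO. Nuclei were stained with Hoechst 33342 after 3.7% formaldehyde fixation, imaged at 20x, and counted; fits bidirectional versus DMSO.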

A short description of experiment [2]: APR_HepG2_P-H2AX_72hr: Apredica 72-hour HepG2 Assay for H2AX Phosphorylation (AID 2282916).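 Further: phospho-histone H2A.x immunostain intensity per cell marking DNA damage.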 Conditions: imaging, actives raise or lower the signal. The essentials:
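Human hepatoma HepG2 cells are dosed across ten concentrations (0.39 to 200 uM, 0.5% v/v DMSO) and incubated 72 hr. Phospho-histone H2A.x is then detected by antibody staining alongside c-Jun and Hoechst, and quantified by automated fluorescence imaging.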

The nature of experiment [3]: APR_HepG2_MitoMembPot_72hr: Apredica 72-hour HepG2 Assay for Mitochondrial Membrane Potential (AID 2282917). To be noted: imaging, actives raise or lower the signal. The method, boiled down: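 HepG2 cells exposed 72 h to compounds at 0.39–200 uM (0.5% v/v DMSO, duplicates); MitoTracker Red CMXRos 250 nM loaded 30 min before 3.7% formaldehyde fixation, imaged by HCS fluorescence. Bidirectional fit versus DMSO.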

Experiment [4] in a line: APR_HepG2_MitoticArrest_72hr: Apredica 72-hour HepG2 Assay for Mitotic Arrest (AID 2282918). To be noted: high-content imaging, actives raise or lower the signal. The essentials: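 HepG2 cells were exposed for 72 hr to compound at 0.39–200 uM (10 concentrations, duplicate) in 0.5% v/v DMSO, fixed in 3.7% formaldehyde, immunostained for phospho-histone H3 with Hoechst 33342 and imaged by high-content fluorescence; bidirectional fits versus DMSO.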

A short description of experiment [5]: APR_HepG2_P-H2AX_24hr: Apredica 24-hour HepG2 Assay for H2AX Phosphorylation (AID 2282920). Conditions: high-content imaging, actives raise or lower the signal. The essentials:
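HepG2 human liver cells were exposed for 24 hr to compounds at 0.39–200 uM in duplicate, with 0.5% v/v DMSO final. Fixed cells were immunostained for phospho-histone H2A.x plus Hoechst 33342, imaged by HCS fluorescence, and fitted bidirectionally against DMSO.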

Experiment [6] in a line: APR_HepG2_StressKinase_72hr: Apredica 72-hour HepG2 Assay for Stress Kinase (AID 2282921). To be noted: HepG2 stress kinase (phospho-c-Jun) imaging, actives raise or lower the signal. The method, boiled down: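 After a 72 h compound treatment spanning 0.39 to 200 uM, formaldehyde-fixed cells are labelled for phosphorylated c-Jun and nuclei, imaged by automated fluorescence microscopy, and activity is fitted in both directions relative to DMSO controls.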

Experiment [7] is described as follows: APR_HepG2_p53Act_72hr: Apredica 72-hour HepG2 Assay for p53 Activation (AID 2282923).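 Further: average cellular p53 protein immunofluorescence intensity in HepG2 cells.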 To be noted: high-content imaging, actives raise or lower the signal. The essentials:
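Imaging-based endpoint: after 72 hr compound exposure (up to 200 uM, 0.5% DMSO), fixed and permeabilized monolayers were labelled with anti-p53 antibody and imaged; signal change in either direction was fitted relative to DMSO controls.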

Experiment [8] is described as follows: APR_HepG2_MitoMass_72hr: Apredica 72-hour HepG2 Assay for Mitochondrial Mass (AID 2282924).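 Further: MitoTracker Red CMXRos stain intensity per cell imaged as mitochondrial mass.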 To be noted: high-content imaging, actives raise or lower the signal. The essentials: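 Steps: treat HepG2 72 hr (0.39–200 uM, duplicate wells); load MitoTracker Red CMXRos, 250 nM, 30 min; fix with 3.7% formaldehyde, permeabilise with 0.5% Triton X-100; capture images, nuclei via Hoechst 33342; fit bidirectionally against DMSO.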

Experiment [9] in a line: ATG_CRE_CIS: Attagene CIS-FACTORIAL HepG2 Assay for human cAMP Responsive Element (CRE) binding protein 3 (AID 2282926). To be noted: HepG2 CRE cis-reporter, Attagene multiplexed mRNA; actives raise or lower the signal. The method, boiled down: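 Capillary electrophoresis of 6-FAM-labelled, HpaI-digested PCR products quantified reporter transcripts. These came from HepG2 transiently transfected with cis-element reporters and exposed to test chemicals for 24 hours, with DMSO defining baseline activity.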

The nature of experiment [10]: ATG_CMV_CIS: Attagene CIS-FACTORIAL HepG2 Assay for human CMV (Internal Marker) (AID 2282928).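 Further: endpoint acts as a background internal control marker rather than a target.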 Conditions: HepG2 CMV promoter reporter, transcription factor profiling; actives raise or lower the signal. The method, boiled down: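 Bidirectional fits against DMSO are applied to reporter mRNA, read by RT-PCR with capillary electrophoresis, from HepG2 cells exposed 24 h. The endpoint serves as an internal CMV background marker within the cis-factorial reporter panel.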

Experiment [11] can be described thus: ATG_DR4_LXR_CIS: Attagene CIS-FACTORIAL HepG2 Assay for human Liver X Receptor (LXR), DR4 submotif (AID 2282929). To be noted: HepG2 Attagene DR4 cis-reporter, mRNA transcription; actives raise or lower the signal. The method, boiled down:
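After transient transfection with multiplexed cis-promoter reporter units, HepG2 cells received test chemicals for 24 h. Reporter mRNA induction, detected by fluorescence after RT-PCR and capillary electrophoresis, was scored relative to DMSO.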

Experiment [12] concerns the target Aryl hydrocarbon receptor (Homo sapiens) (UniProt P35869). In words: ATG_Ahr_CIS: Attagene CIS-FACTORIAL HepG2 Assay for human Aryl Hydrocarbon Receptor (Ahr) (AID 2282930). To be noted: HepG2 AhR cis-factorial reporter transcription; actives raise or lower the signal. The essentials: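 Values derive from bidirectional fitting against DMSO negative control. Underlying signal: cis-element reporter mRNA in transiently transfected HepG2, harvested 24 h post-dose and measured by RT-PCR plus capillary electrophoresis.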

A short description of experiment [13]: ATG_AP_1_CIS: Attagene CIS-FACTORIAL HepG2 Assay for human Activator Protein 1 (AP-1) (AID 2282931). To be noted: HepG2 Attagene cis-factorial AP-1 reporter mRNA; actives raise or lower the signal. The essentials:
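After 24 h incubation with test chemical, RNA from transfected HepG2 cells was reverse-transcribed, amplified, fluorescently labelled and digested before capillary electrophoresis. Reporters were driven by cis-regulatory promoters; activity fitted bidirectionally versus DMSO.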

Experiment [14] can be described thus: ATG_AP_2_CIS: Attagene CIS-FACTORIAL HepG2 Assay for human Activator Protein 2 (AP-2) (AID 2282932). To be noted: HepG2 AP-2 cis-reporter, Attagene transcription factor profiling; actives raise or lower the signal. The essentials:
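Cells (HepG2) transfected with promoter-driven reporter constructs, treated 24 h. Total RNA reverse-transcribed, reporter cDNA PCR-amplified, FAM-labelled by primer extension, digested, resolved by capillary electrophoresis. Activity fitted both directions versus DMSO.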

The nature of experiment [15]: ATG_BRE_CIS: Attagene CIS-FACTORIAL HepG2 Assay for human Bone Morphogenetic Protein (BMP) Response Element (BRE) (AID 2282933). Conditions: HepG2 BMP response element reporter, Attagene transcription factor profiling; actives raise or lower the signal. The essentials: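 HepG2 cells transiently transfected with CIS reporter units (endogenous TF activity, BMP response element), dosed 24 h. Reporter mRNA quantified by RT-PCR, fluorescent labelling and capillary electrophoresis; bidirectional fit vs DMSO baseline.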

The target in experiment [16] is Retinoic acid receptor alpha (Homo sapiens) (UniProt P10276). Briefly: ATG_DR5_RAR_CIS: Attagene CIS-FACTORIAL HepG2 Assay for human Retinoic Acid Receptor Alpha (RARE), DR5 submotif (AID 2282934).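 On AC50: reporter responds to endogenous RAR alpha beta and gamma in HepG2 not RARA alone.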 To be noted: HepG2 Attagene cis-factorial RARE DR5 reporter, mRNA; actives raise or lower the signal. The essentials: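 Endpoint fitted in both directions relative to DMSO as negative control. It reflects DR5 cis-element reporter mRNA induction in transiently transfected HepG2 cells, measured 24 h after dosing through RT-PCR and fluorescent capillary electrophoresis.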

Experiment [17] is described as follows: APR_HepG2_MicrotubuleCSK_72hr: Apredica 72-hour HepG2 Assay for Microtubule CSK Stabilty (AID 2282919). To be noted: HepG2 microtubule cytoskeleton, high-content imaging, actives raise or lower the signal. The essentials: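 Ten-point dosing (0.39–200 uM, 0.5% DMSO) of HepG2 for 72 hr, with taxol as the cytoskeletal positive control. The cells were formaldehyde-fixed and then stained with alpha-tubulin/Cy5 and Hoechst. Imaging at 20x used a −2 um Z offset for tubulin.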

The nature of experiment [18]: APR_HepG2_StressKinase_24hr: Apredica 24-hour HepG2 Assay for Stress Kinase (AID 2282922). To be noted: HepG2 stress kinase (phospho-c-Jun) imaging, actives raise or lower the signal. The essentials:
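After 24 hr compound treatment (up to 200 uM, final DMSO 0.5% v/v), HepG2 cells are fixed and multiplex-labeled; phospho-c-Jun intensity is captured by high-content fluorescence imaging and analyzed relative to DMSO.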

Experiment [19] can be described thus: APR_HepG2_NuclearSize_72hr: Apredica 72-hour HepG2 Assay for Nuclear Size (AID 2282925). Conditions: high-content imaging, actives raise or lower the signal. The essentials:
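Compounds (0.39–200 uM, final DMSO 0.5%) were applied to HepG2 for 72 hr. Cells were then formaldehyde-fixed, permeabilized and labelled with Hoechst 33342. Nuclear diameter was quantified from six images per well.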

In experiment [20] the target is CCAAT/enhancer-binding protein beta (Homo sapiens) (UniProt P17676). In words: ATG_C_EBP_CIS: Attagene CIS-FACTORIAL HepG2 Assay for human CCAAT/Enhancer Binding Protein (C/EBP) beta (AID 2282927). To be noted: HepG2 Attagene cis-factorial transcription factor reporter; actives raise or lower the signal. The method, boiled down:
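Following a 24 h incubation with test chemical, transfected HepG2 cells yielded RNA whose reporter transcripts were quantified by RT-PCR and fluorescent capillary electrophoresis, with DMSO serving as baseline for bidirectional fitting.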

“And” between values parts separate entries of the source, which are not always exact repeats. Equal entries are not always repeated. More than one record can exist for a structure, and the calls need not agree. The source made the active and inactive calls. How the source made its calls: active means hit-call score of the fitted dose curve at least 0.9, where 1 is the maximum; inactive means score below 0.9.

Sequence of CCAAT/enhancer-binding protein beta (Homo sapiens) (P17676 whole entry, looked up): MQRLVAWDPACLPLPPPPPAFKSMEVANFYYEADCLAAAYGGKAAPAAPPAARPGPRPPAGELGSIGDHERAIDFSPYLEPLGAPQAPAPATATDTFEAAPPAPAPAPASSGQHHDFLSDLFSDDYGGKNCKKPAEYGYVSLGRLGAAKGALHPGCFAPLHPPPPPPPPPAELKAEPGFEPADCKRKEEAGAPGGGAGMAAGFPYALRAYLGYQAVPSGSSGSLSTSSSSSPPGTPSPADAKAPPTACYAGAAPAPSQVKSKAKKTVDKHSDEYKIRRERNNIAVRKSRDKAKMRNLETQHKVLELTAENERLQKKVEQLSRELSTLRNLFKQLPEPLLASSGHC
Sequence of Retinoic acid receptor alpha (Homo sapiens) (P10276 whole entry, looked up): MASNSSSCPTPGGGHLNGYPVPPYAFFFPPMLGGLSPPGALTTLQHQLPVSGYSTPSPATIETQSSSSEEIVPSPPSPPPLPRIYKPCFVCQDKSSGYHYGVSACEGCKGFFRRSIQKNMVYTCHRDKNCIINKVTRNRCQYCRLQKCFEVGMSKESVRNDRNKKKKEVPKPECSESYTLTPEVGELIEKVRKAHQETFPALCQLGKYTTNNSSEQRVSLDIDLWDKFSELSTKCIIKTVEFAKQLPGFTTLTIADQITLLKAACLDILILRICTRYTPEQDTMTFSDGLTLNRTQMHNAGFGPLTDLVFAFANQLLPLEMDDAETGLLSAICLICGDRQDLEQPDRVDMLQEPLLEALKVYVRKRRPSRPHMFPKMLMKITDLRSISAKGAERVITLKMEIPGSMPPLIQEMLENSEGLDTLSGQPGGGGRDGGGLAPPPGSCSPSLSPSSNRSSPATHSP
Sequence of Aryl hydrocarbon receptor (Homo sapiens) (P35869 whole entry, looked up): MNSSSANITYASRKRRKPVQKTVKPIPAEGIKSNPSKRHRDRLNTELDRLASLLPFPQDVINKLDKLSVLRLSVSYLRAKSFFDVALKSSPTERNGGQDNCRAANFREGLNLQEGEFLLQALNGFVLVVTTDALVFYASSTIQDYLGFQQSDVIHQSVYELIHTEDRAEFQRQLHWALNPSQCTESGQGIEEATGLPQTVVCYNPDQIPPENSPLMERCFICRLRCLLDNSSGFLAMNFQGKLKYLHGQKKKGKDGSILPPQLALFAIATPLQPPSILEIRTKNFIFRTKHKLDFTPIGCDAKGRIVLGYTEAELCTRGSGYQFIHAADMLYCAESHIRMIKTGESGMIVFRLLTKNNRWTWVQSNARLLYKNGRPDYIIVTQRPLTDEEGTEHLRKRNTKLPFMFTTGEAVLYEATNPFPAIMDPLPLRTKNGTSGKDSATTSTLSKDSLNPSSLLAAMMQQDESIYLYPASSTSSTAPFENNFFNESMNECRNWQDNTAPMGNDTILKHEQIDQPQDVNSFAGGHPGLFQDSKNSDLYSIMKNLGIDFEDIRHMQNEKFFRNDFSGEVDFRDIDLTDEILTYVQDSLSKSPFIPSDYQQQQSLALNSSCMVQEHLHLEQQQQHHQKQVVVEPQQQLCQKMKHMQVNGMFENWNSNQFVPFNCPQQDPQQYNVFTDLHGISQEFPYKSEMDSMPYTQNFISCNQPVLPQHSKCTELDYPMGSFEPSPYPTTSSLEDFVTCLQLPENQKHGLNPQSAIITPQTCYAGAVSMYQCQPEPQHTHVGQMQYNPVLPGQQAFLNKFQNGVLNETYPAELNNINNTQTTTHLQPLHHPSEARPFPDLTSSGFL

As to `COC(=O)c1ccccc1S(=O)(=O)NC(=O)Nc1nc(C)nc(OC)n1`, the call in experiment [1], in experiment [2], in [3], in [4], in [5] and in [6] was inactive. Also, the result in experiment [7], in experiment [8], in experiment [9], in [10], in experiment [11] and in [12] was inactive. For the same compound, the call in [13], in experiment [14], in experiment [15] and in [16] was inactive. The AC50 in experiment [13] was 63.1 µM (active); in experiment [15], 27.1 µM (active).
Regarding `O=C(NC(=O)c1c(F)cccc1F)Nc1ccc(OC(F)(F)C(F)OC(F)(F)F)c(Cl)c1` (configuration not stated), the compound was called inactive in experiment [2], in experiment [3], in experiment [4], in experiment [17], in experiment [5] and in experiment [6]. The compound was classed as inactive in experiment [18], in experiment [8], in experiment [9], in experiment [10], in experiment [11] and in experiment [12]. Also, the outcome in experiment [13] and in experiment [14] was inactive. For the same compound, the AC50 in [15] is 14.2 µM (active).
As to `ClC1C(Cl)C(Cl)C(Cl)C(Cl)C1Cl` (configuration not stated), the outcome in [2], in [3], in [4], in experiment [5], in experiment [6] and in experiment [7] was inactive. Moreover, the call in experiment [8], in experiment [19], in experiment [9], in experiment [10], in [11] and in experiment [12] was inactive. Also, the compound was called inactive in experiment [13], in experiment [14], in [15] and in experiment [16]. Also, the AC50 in experiment [9] was 16 µM (active); in experiment [10], 65.5 µM (active); in experiment [11] it was 116 µM (active) and 21.7 µM (active); in experiment [13], 47.9 µM (active); in experiment [15] it was 10.5 µM (active); in experiment [16], 11 µM (active) and 5.74 µM (active).
Consider `Clc1ccccc1-c1nnc(-c2ccccc2Cl)nn1`, for which the AC50 in experiment [2] is 46.4 µM (active). Moreover, the call in [3], in experiment [4], in experiment [5], in [6], in [8] and in experiment [9] was inactive. The outcome in [20], in [10], in experiment [11], in experiment [12], in experiment [13] and in experiment [14] was inactive. For the same compound, the result in [15] and in [16] was inactive.
On to `CCOC1Oc2ccc(OS(C)(=O)=O)cc2C1(C)C` (configuration not stated), for which the call in [2], in [3], in experiment [4], in [17], in [5] and in [6] was inactive. The call in experiment [8], in [10], in [11], in experiment [12], in experiment [13] and in experiment [14] was inactive. Further, the figures for the AC50 in experiment [9], in [15] and in [16] were 24 µM (active), 61.4 µM (active) and 12.5 µM (active), respectively.
Turning to `Cc1cc(C)nc(NC(=O)NS(=O)(=O)c2ccccc2C(=O)OC2COC2)n1`, the compound was called inactive in experiment [2], in experiment [3], in experiment [4], in experiment [5], in experiment [6] and in experiment [7]. In addition, the compound was classed as inactive in experiment [8], in experiment [9], in experiment [20], in experiment [10], in [11] and in experiment [12]. In addition, the call in [13], in [14] and in experiment [16] was inactive. Moreover, the AC50 in [15] is 91 µM (active).
Regarding `COP(=S)(OC)Oc1ccc(SC)c(C)c1`, the outcome in [2], in experiment [3], in experiment [4], in experiment [5], in [6] and in experiment [7] was inactive. Moreover, the outcome in [8], in [9], in experiment [20], in experiment [10], in [13] and in experiment [14] was inactive. Also, the compound was called inactive in [15] and in [16]. Moreover, the AC50 in experiment [11] is 29.2 µM (active); in experiment [12], 10.6 µM (active).

For the origin of these results see PubChem BioAssay (EPA / NIEHS).
